Results on 30 sequences are retold here after paper PMC9838217, “Structure of SALL4 zinc finger domain reveals link between AT-rich DNA binding and Okihiro syndrome”.

Substitutions are numbered along the chain they refer to.

Experiment in all cases: HT-SELEX; high values mean tight binding
Conditions in all cases: protein: recombinant; vector His6-GST; dsDNA, one strand shown

For one test, the target named is T1, SALL4 ZFC4 WT (HT-SELEX) (Mus musculus, UniProt Q8BX22 870-940).
T1 sequence: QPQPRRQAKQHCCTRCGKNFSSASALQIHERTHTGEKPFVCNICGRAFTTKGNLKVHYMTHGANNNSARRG
The method, boiled down: (§1)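 Residues 870–940 of mouse SALL4, forming zinc finger cluster 4, were expressed recombinantly, purified, and 1 µg was incubated with library DNA (1.5 µg first cycle, 200 ng later) in 100 µl of 10 mM Tris–HCl pH 7.5, 50 mM NaCl, poly(dI-dC) and DTT for 10 min at room temperature. Washed Ni2+ bead-captured complexes were PCR-amplified and reselected for up to 6 cycles in triplicate, and the products were sequenced on MiSeq and scanned for 6-mers. Binding signal is the fold change in each canonical k-mer's read fraction compared with the initial random library.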

Test [1] deals with T2, SALL4 ZFC4 R900W (HT-SELEX) (Mus musculus, UniProt Q8BX22 870-940, R900W).
T2 sequence: T1 sequence with R31W
Put shortly: as §1

In test [2] the target is T3, SALL4 ZFC4 G921D (HT-SELEX) (Mus musculus, UniProt Q8BX22 870-940, G921D).
T3 sequence: T1 sequence with G52D
The method, boiled down: as §1

Regarding GTACAC, the values for the binding signal (with SALL4 ZFC4 WT (HT-SELEX); in test [1]; in test [2]) were 0.768 ± 0.0559 fold-change vs cycle 0, 0.868 ± 0.0144 fold-change vs cycle 0 and 0.9395 ± 0.00736 fold-change vs cycle 0, respectively.

With CACAAG, the binding signal with SALL4 ZFC4 WT (HT-SELEX) came out at 0.713 ± 0.0143 fold-change vs cycle 0; in test [1] it was 0.853 ± 0.0253 fold-change vs cycle 0; in test [2], 0.901 ± 0.0111 fold-change vs cycle 0.

Turning to AGGGGA, the binding signal in the test with SALL4 ZFC4 WT (HT-SELEX) came out at 0.532 ± 0.0414 fold-change vs cycle 0; in test [1], 0.608 ± 0.0303 fold-change vs cycle 0; in test [2], 0.671 ± 0.0432 fold-change vs cycle 0.

As to CTACAC, the binding signal in the test with SALL4 ZFC4 WT (HT-SELEX) is 0.733 ± 0.0291 fold-change vs cycle 0; in test [1] it was 0.845 ± 0.0188 fold-change vs cycle 0; in test [2] it was 0.893 ± 0.0116 fold-change vs cycle 0.

For CCCATC, the binding signal with SALL4 ZFC4 WT (HT-SELEX) came out at 0.471 ± 0.0121 fold-change vs cycle 0; in test [1], 0.54 ± 0.0172 fold-change vs cycle 0; in test [2], 0.613 ± 0.034 fold-change vs cycle 0.

On to CTAAGA, for which the binding signal with SALL4 ZFC4 WT (HT-SELEX) was determined as 1.36 ± 0.0387 fold-change vs cycle 0; in test [1], 1.51 ± 0.0736 fold-change vs cycle 0; in test [2] it was 1.42 ± 0.0981 fold-change vs cycle 0.

Regarding CTCAGC, the binding signal turned out to be 0.369 ± 0.0266 fold-change vs cycle 0 in the test with SALL4 ZFC4 WT (HT-SELEX), 0.414 ± 0.0118 fold-change vs cycle 0 in test [1] and 0.525 ± 0.071 fold-change vs cycle 0 in test [2].

AACCAA: the binding signal turned out to be 1.22 ± 0.0287 fold-change vs cycle 0 with SALL4 ZFC4 WT (HT-SELEX), 1.31 ± 0.0414 fold-change vs cycle 0 in test [1] and 1.28 ± 0.0656 fold-change vs cycle 0 in test [2].

Consider CTTAGC, for which the values for the binding signal (in the test with SALL4 ZFC4 WT (HT-SELEX); in test [1]; in test [2]) were 0.73 ± 0.019 fold-change vs cycle 0, 0.843 ± 0.0192 fold-change vs cycle 0 and 0.8905 ± 0.00272 fold-change vs cycle 0, respectively.

Turning to TATATA, the binding signal with SALL4 ZFC4 WT (HT-SELEX) was 5.68 ± 0.781 fold-change vs cycle 0; in test [1], 2.55 ± 0.233 fold-change vs cycle 0; in test [2], 2.17 ± 0.291 fold-change vs cycle 0.

As to ACGGAT, the binding signal with SALL4 ZFC4 WT (HT-SELEX) is 0.764 ± 0.0238 fold-change vs cycle 0; in test [1], 0.855 ± 0.00544 fold-change vs cycle 0; in test [2] it was 0.887 ± 0.0254 fold-change vs cycle 0.

As for ATGTTA, the binding signal in the test with SALL4 ZFC4 WT (HT-SELEX) is 2.16 ± 0.126 fold-change vs cycle 0; in test [1] it was 2.08 ± 0.106 fold-change vs cycle 0; in test [2], 1.83 ± 0.212 fold-change vs cycle 0.

On to AAACAA, for which the binding signal is 1.75 ± 0.117 fold-change vs cycle 0 in the test with SALL4 ZFC4 WT (HT-SELEX), 1.82 ± 0.0942 fold-change vs cycle 0 in test [1] and 1.66 ± 0.151 fold-change vs cycle 0 in test [2].

With AATCAT, the values for the binding signal (with SALL4 ZFC4 WT (HT-SELEX); in test [1]; in test [2]) were 2.57 ± 0.14 fold-change vs cycle 0, 2.12 ± 0.0633 fold-change vs cycle 0 and 1.93 ± 0.164 fold-change vs cycle 0, respectively.

Consider GAATTC, for which the binding signal in the test with SALL4 ZFC4 WT (HT-SELEX) was determined as 1.29 ± 0.0387 fold-change vs cycle 0; in test [1] it was 1.38 ± 0.0509 fold-change vs cycle 0; in test [2], 1.33 ± 0.0652 fold-change vs cycle 0.

On to CTTCAC, for which the binding signal was determined as 0.856 ± 0.0564 fold-change vs cycle 0 with SALL4 ZFC4 WT (HT-SELEX), 1.04 ± 0.0731 fold-change vs cycle 0 in test [1] and 1.03 ± 0.0678 fold-change vs cycle 0 in test [2].

Regarding ACGTCA, the binding signal is 0.686 ± 0.00954 fold-change vs cycle 0 in the test with SALL4 ZFC4 WT (HT-SELEX), 0.776 ± 0.0221 fold-change vs cycle 0 in test [1] and 0.847 ± 0.0153 fold-change vs cycle 0 in test [2].

With AGCTTG, the binding signal with SALL4 ZFC4 WT (HT-SELEX) was determined as 0.638 ± 0.0175 fold-change vs cycle 0; in test [1], 0.764 ± 0.0176 fold-change vs cycle 0; in test [2] it was 0.841 ± 0.049 fold-change vs cycle 0.

As for CTTTCC, the binding signal turned out to be 0.771 ± 0.025 fold-change vs cycle 0 with SALL4 ZFC4 WT (HT-SELEX), 0.935 ± 0.0213 fold-change vs cycle 0 in test [1] and 0.967 ± 0.0233 fold-change vs cycle 0 in test [2].

Consider CGTCAC, for which the binding signal in the test with SALL4 ZFC4 WT (HT-SELEX) came out at 0.375 ± 0.0256 fold-change vs cycle 0; in test [1], 0.436 ± 0.013 fold-change vs cycle 0; in test [2], 0.545 ± 0.0521 fold-change vs cycle 0.

Consider AAAATA, for which the binding signal with SALL4 ZFC4 WT (HT-SELEX) turned out to be 3.77 ± 0.346 fold-change vs cycle 0; in test [1] it was 2.25 ± 0.159 fold-change vs cycle 0; in test [2], 1.96 ± 0.218 fold-change vs cycle 0.

As for AGAAGG, the binding signal with SALL4 ZFC4 WT (HT-SELEX) came out at 0.864 ± 0.0399 fold-change vs cycle 0; in test [1] it was 1.05 ± 0.055 fold-change vs cycle 0; in test [2] it was 0.997 ± 0.0501 fold-change vs cycle 0.

For the sequence CGGTGA, the binding signal is 0.364 ± 0.0107 fold-change vs cycle 0 with SALL4 ZFC4 WT (HT-SELEX), 0.421 ± 0.0161 fold-change vs cycle 0 in test [1] and 0.548 ± 0.0673 fold-change vs cycle 0 in test [2].

For AGTGCA, the binding signal with SALL4 ZFC4 WT (HT-SELEX) worked out at 0.627 ± 0.0465 fold-change vs cycle 0; in test [1] it was 0.704 ± 0.0363 fold-change vs cycle 0; in test [2], 0.802 ± 0.0221 fold-change vs cycle 0.

For the sequence GATGCA, the results for the binding signal (with SALL4 ZFC4 WT (HT-SELEX); in test [1]; in test [2]) were 0.68 ± 0.0339 fold-change vs cycle 0, 0.75 ± 0.0294 fold-change vs cycle 0 and 0.848 ± 0.0393 fold-change vs cycle 0, respectively.

For the sequence ACTGTA, the binding signal in the test with SALL4 ZFC4 WT (HT-SELEX) amounted to 1.35 ± 0.031 fold-change vs cycle 0; in test [1], 1.49 ± 0.0592 fold-change vs cycle 0; in test [2] it was 1.38 ± 0.111 fold-change vs cycle 0.

On to ATGCAG, for which the binding signal with SALL4 ZFC4 WT (HT-SELEX) was 0.674 ± 0.0311 fold-change vs cycle 0; in test [1], 0.754 ± 0.0134 fold-change vs cycle 0; in test [2], 0.818 ± 0.0231 fold-change vs cycle 0.

For the sequence GAATCC, the binding signal amounted to 0.85 ± 0.00926 fold-change vs cycle 0 with SALL4 ZFC4 WT (HT-SELEX), 0.935 ± 0.0194 fold-change vs cycle 0 in test [1] and 0.989 ± 0.0139 fold-change vs cycle 0 in test [2].

For AGTGTG, the binding signal with SALL4 ZFC4 WT (HT-SELEX) amounted to 0.745 ± 0.0331 fold-change vs cycle 0; in test [1] it was 0.85 ± 0.0147 fold-change vs cycle 0; in test [2] it was 0.909 ± 0.0296 fold-change vs cycle 0.

Consider AGCATG, for which the figures for the binding signal (in the test with SALL4 ZFC4 WT (HT-SELEX); in test [1]; in test [2]) were 0.713 ± 0.0228 fold-change vs cycle 0, 0.806 ± 0.0264 fold-change vs cycle 0 and 0.882 ± 0.0429 fold-change vs cycle 0, respectively.
